Test [1] relates to XIP peptide (Xip251-270) binding. Description: small-molecule binders of XIP peptide, primary screen, biochemical, small-molecule microarray, fluorescence 635/667 nm, 0.1 µg/mL protein (AID 1182). The following applies: fluorescent protein binding, 635 nm, higher = more signal, called active from +8 up or from −8 down.
A further test relates to XIP peptide (Xip251-270). Description: small-molecule binders of XIP peptide, primary screen, biochemical, small-molecule microarray, fluorescence 635/667 nm, 0.5 µg/mL protein (AID 1183). The following applies: small-molecule microarray binding, fluorescence 635 nm; higher = more signal.
Test [2] in a line: Plasmodium falciparum growth inhibition, primary screen, strain 3D7, DAPI fluorescence, 100 nL (AID 1184).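 Also: parasites grown inside human red blood cells in medium with human serum.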 The following applies: P. falciparum 3D7 growth, 3 d, higher = more signal.
The target of test [3] is Homeobox protein Hox-A13 (Mus musculus) (UniProt Q62424). As to the kind of experiment: inhibitors of HoxA13-DNA binding, primary screen, biochemical, fluorescence polarization, labeled oligonucleotide (AID 1185). The following applies: 15 min, higher = more signal, called active from +8 up or from −8 down. A general note: Polarisation of emitted light reports the rotation of a fluorescent probe.
Chain of Homeobox protein Hox-A13 (Mus musculus) (Q62424 whole entry, looked up): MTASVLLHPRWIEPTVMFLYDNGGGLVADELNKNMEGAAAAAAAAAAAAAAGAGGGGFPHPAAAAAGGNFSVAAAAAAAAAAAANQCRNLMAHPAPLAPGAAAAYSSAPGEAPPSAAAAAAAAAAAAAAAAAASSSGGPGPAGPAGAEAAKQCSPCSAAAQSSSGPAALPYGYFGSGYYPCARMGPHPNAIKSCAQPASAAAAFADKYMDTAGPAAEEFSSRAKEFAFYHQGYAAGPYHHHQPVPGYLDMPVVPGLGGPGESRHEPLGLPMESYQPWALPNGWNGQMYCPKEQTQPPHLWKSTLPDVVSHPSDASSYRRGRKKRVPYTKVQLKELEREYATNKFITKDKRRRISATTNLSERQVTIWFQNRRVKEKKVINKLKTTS

Test [4] is described as follows: inhibitors of hydroxyurea-induced Chk1 phosphorylation, primary screen, imaging, HeLa, phospho-Chk1 antibody, percent positive cells (AID 1186). To be noted: hydroxyurea-induced phospho-Chk1 immunofluorescence imaging, higher = more signal.
Test [5] can be described thus: inhibitors of hydroxyurea-induced Chk1 phosphorylation, primary screen, imaging, HeLa, phospho-Chk1 nuclear intensity (AID 1187). The following applies: hydroxyurea-induced phospho-Chk1 immunofluorescence imaging, higher = more signal.

Calls of active or inactive are those of the source. Unless noted, no rule for the calls is given here.

Regarding `C=CCC(OC(C)=O)[C@@H]1[C@@H](N(Cc2cccc3ccccc23)C(=O)c2ccc(C)cc2)c2cc(OCCCO)ccc2N1C(=O)Cc1ccc2ccccc2c1` (stereo partly specified), the composite z-score is -0.929 (inactive) in test [1] and 0.0814 in the test with XIP peptide (Xip251-270). Also, the z-score in test [2] is -0.145; in test [3], -0.0782 (inactive); in test [4] it was -0.648 (inactive); in test [5], -0.416 (inactive).

`COc1ccc(C#Cc2ccc3c(c2)[C@]2(C(=O)N3)[C@H](c3ccccc3OCCO)N3[C@H](c4ccccc4)[C@H](c4ccccc4)OC(=O)[C@H]3[C@@H]2C(=O)NC[C@H](O)c2ccccc2)cc1`: the figures for the composite z-score (in test [1]; in the test on XIP peptide (Xip251-270)) were 0.134 (inactive) and 0.709, respectively. The z-score in test [2] is -2.01; in test [3] it was -1.77 (inactive); in test [4], -0.11 (inactive); in test [5] it was 0.108 (inactive).

In the case of `O=C1O[C@H](c2ccccc2)[C@H](c2ccccc2)N2[C@H]1[C@@H](C(=O)O)[C@]1(C(=O)Nc3ccccc31)[C@H]2c1ccc(OCCO)cc1`, the values for the composite z-score (in test [1]; with XIP peptide (Xip251-270)) were 1.13 (inactive) and 0.711, respectively. The z-score is -0.443 in test [2], -6.4 (inactive) in test [3], 0.618 (inactive) in test [4] and 0.612 (inactive) in test [5].

For the compound `CCOC(=O)C1=CC[C@@H](c2ccccc2)N(S(=O)(=O)c2ccc(C)cc2)[C@@H]1C#N`, the composite z-score in test [1] was 0.216 (inactive); in the test with XIP peptide (Xip251-270), 0.423. The z-score was -0.465 in test [2], -4.26 (inactive) in test [3], -1.95 (inactive) in test [4] and -2.5 (inactive) in test [5].

Consider `O=C1NC(=O)C2C1C=CC(C(O)c1ccc(F)cc1)N2Nc1ccc(Cl)cc1Cl` (stereo unspecified), for which the figures for the composite z-score (in test [1]; in the test on XIP peptide (Xip251-270)) were -0.138 (inactive) and -0.258, respectively. Moreover, the z-score was -0.525 in test [2], -5.48 (inactive) in test [3], -0.142 (inactive) in test [4] and 0.116 (inactive) in test [5].

`[N-]=[N+]=NCc1ccccc1C[C@@]1(C(N)=O)N=C(c2ccc(OCCCO)cc2)O[C@@H]1c1ccccc1N=[N+]=[N-]`: the composite z-score in test [1] was 0.497 (inactive); with XIP peptide (Xip251-270), 0.63. Moreover, the z-score was -2.41 in test [2], -4.99 (inactive) in test [3], 0.627 (inactive) in test [4] and 1.02 (inactive) in test [5].

Consider `Cc1ccc(S[C@]2(C(=O)NCc3ccccc3)CC(=O)N(Cc3ccccc3C(F)(F)F)[C@@H]2c2ccc(CO)cc2I)cc1`, for which the composite z-score was 0.404 (inactive) in test [1] and 0.623 with XIP peptide (Xip251-270). For the same compound, the z-score in test [2] was 0.0951; in test [3] it was -2.23 (inactive); in test [4] it was 0.225 (inactive); in test [5], 0.923 (inactive).

Turning to `CC(C)C(=C=CC[C@H](O)c1cccc(OCCO)c1)C[C@H](O)c1ccccn1`, the composite z-score was 0.549 (inactive) in test [1] and 0.806 with XIP peptide (Xip251-270). In addition, the z-score in test [2] was -0.991; in test [3], -3.81 (inactive); in test [4], -0.428 (inactive); in test [5], 0.321 (inactive).

In the case of `CN1C(=O)C2CC=C(C3=CCO[C@@H]3[C@H]3CCCN3S(=O)(=O)c3ccccc3[N+](=O)[O-])CC2C1=O` (stereo partly specified), the values for the composite z-score (in test [1]; in the test with XIP peptide (Xip251-270)) were 0.162 (inactive) and 0.728, respectively. In addition, the z-score in test [2] is 0.561; in test [3] it was -6.57 (inactive); in test [4], -0.0719 (inactive); in test [5], 0.234 (inactive).

Take `COC(=O)[C@@]1(Cc2ccc(F)cc2)[C@H]2c3cc(C(=O)N4CCCC4)n(C[C@H](O)CO)c3C[C@H]2CN1C(=O)c1ccccc1`: the values for the composite z-score (in test [1]; with XIP peptide (Xip251-270)) were 1.17 (inactive) and 0.0592, respectively. Moreover, the z-score is -0.534 in test [2], -5.57 (inactive) in test [3], 0.588 (inactive) in test [4] and 0.439 (inactive) in test [5].

Consider `O=C(NCC(F)(F)F)[C@@H]1c2ccccc2C(=O)N(Cc2cc(C(F)(F)F)cc(C(F)(F)F)c2)[C@H]1c1ccc(CO)cc1`, for which the results for the composite z-score (in test [1]; in the test on XIP peptide (Xip251-270)) were -0.398 (inactive) and 0.637, respectively. The z-score in test [2] was 0.362; in test [3] it was -2.44 (inactive); in test [4], -0.373 (inactive); in test [5], -0.356 (inactive).

In the case of `COC(=O)[C@@]1(Cc2ccc(F)cc2)[C@H]2c3cc(C(=O)N(C)C)n(Cc4ccsc4Br)c3C[C@H]2CN1C(=O)c1ccccc1`, the composite z-score was 1.29 (inactive) in test [1] and 0.102 in the test with XIP peptide (Xip251-270). In addition, the z-score is -1.75 in test [2], -5.36 (inactive) in test [3], -0.219 (inactive) in test [4] and -1.12 (inactive) in test [5].

Turning to `COC(=O)C(CC#Cc1ccc2c(c1)[C@]1(C(=O)N2)[C@H](C(=O)NC[C@H](O)c2ccccc2)[C@H]2C(=O)O[C@H](c3ccccc3)[C@H](c3ccccc3)N2[C@@H]1c1ccc(O)cc1)C(=O)OC`, the results for the composite z-score (in test [1]; in the test on XIP peptide (Xip251-270)) were 0.321 (inactive) and 0.418, respectively. Besides, the z-score in test [2] was -1.05; in test [3] it was -3.56 (inactive); in test [4], 0.288 (inactive); in test [5], 0.557 (inactive).

Turning to `COc1c(C)cc(-c2nc(-c3ccccc3)c3c(c2C)CO[Si]3(C(C)C)C(C)C)cc1C`, the values for the composite z-score (in test [1]; with XIP peptide (Xip251-270)) were 0.412 (inactive) and -0.487, respectively. For the same compound, the z-score in test [2] was -2.79; in test [3] it was -0.848 (inactive); in test [4] it was 0.157 (inactive); in test [5], 0.0254 (inactive).

Regarding `COCCCNC(=O)[C@]1(Cc2ccccc2N=[N+]=[N-])N=C(c2ccc(OCCCO)cc2)O[C@@H]1c1ccccc1`, the composite z-score is 1.22 (inactive) in test [1] and 0.77 with XIP peptide (Xip251-270). Besides, the z-score is -2.17 in test [2], -2.62 (inactive) in test [3], -0.129 (inactive) in test [4] and 0.0037 (inactive) in test [5].

As to `CCOC(=O)C1=CCC(c2cccn2C(=O)OC(C)(C)C)N(S(=O)(=O)c2ccc(C)cc2)C1` (stereo unspecified), the composite z-score in test [1] is 0.153 (inactive); with XIP peptide (Xip251-270), 0.732. For the same compound, the z-score in test [2] is -1.62; in test [3], 0.323 (inactive); in test [4], -1.06 (inactive); in test [5], -1.18 (inactive).

The record behind these values is PubChem BioAssay.
